Assay outcomes from PubChem BioAssay.
DT40 TDP1 no CPT: qHTS for Inhibitors of human tyrosyl-DNA phosphodiesterase 1 (TDP1): qHTS in cells in absence of CPT. hit rate 15% among 420,000. Potency, µM (highest dose often 46.2 µM), inactives show at the highest dose activity change, negative = growth inhibition, actives largely listed as inhibitors. DT40 Tdp1-/- hTDP1 cells, no CPT, ATP luminescence, 48 h. AID 686978, 2013; note: potency is the fitted concentration of half-maximal effect; nearly all actives have a fitted effect of over 55% in size
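No-CPT arm: Tdp1-/-;hTDP1 DT40 cells (400/well) plus compounds, incubated ≥48 hr at 37 °C. Readout CellTiter-Glo luminescence.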
HT1080-NT tox: kills 2HG-producing HT-1080-NT fibrosarcoma cells; HT-1080-NT fibrosarcoma viability, CellTiter-Glo ATP luminescence, 48 h; hit rate 1.6% among 360,000; Potency, µM (top dose mostly 46.1 µM), without a hit: at the top dose activity, negative = less viability, most hits filed as cytotoxic;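 note: NT is the 2HG producing partner of a matched IDH1 knockdown line; potency is the fitted concentration of half-maximal effect; 0% = DMSO-treated cells and -100% = media-only wells without cells; nearly all actives have a fitted effect of over 55% in size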
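Compounds were tested in concentration-response format on HT-1080-NT cells for 48 hours at 37 degrees C. Cell viability came from CellTiter-Glo luminescence; curves were classified by r2, response magnitude and activity.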
DT40 TDP1 CPT: growth inhibition of DT40 Tdp1-/-;hTDP1 cells with camptothecin (screen for TDP1 inhibitors). chicken DT40 Tdp1-/-;hTDP1 cells + 20 nM CPT, ATP luminescence, 48 h. Potency, µM (highest dose often 46.2 µM), for inactives: top-dose activity change, negative = growth inhibition, actives largely listed as inhibitors. hit rate 12% among 420,000; note: potency is the fitted concentration of half-maximal effect; nearly all actives have a fitted effect of over 55% in size
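Chicken DT40 Tdp1-/- cells stably complemented with human TDP1 were seeded at 400 cells/well in medium containing 20 nM camptothecin, exposed to pin-transferred compounds, and grown at 37 °C for at least 48 hr. Viability was read as ATP luminescence.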
IL-1B inflam inh: blocks inflammasome-driven IL-1 beta release | THP-1 LPS/ATP IL-1B secretion, AlphaLISA, 16 h; stronger effect = lower value | activity change, % at 57.5 µM | hit rate 4.7% among 360,000 | AID 743279; in the data active = activity change below about -50%; inconclusive = mostly about -30% to -49%
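THP-1 cells pretreated 1 hr with compounds (up to 57.5 uM final), then stimulated with LPS (250 ng/mL final) plus ATP (1.25 mM final); secreted IL-1B measured by AlphaLISA after 16 hr, decreased signal indicating inhibition.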
ALOX12 inh: ALOX12 (human) lipoxygenase inhibition. P18054. purified 12hLO, xylenol orange hydroperoxide absorbance. Potency, µM (titrated, usually from 108 µM), inactives show at the top dose activity change, negative = inhibition, most hits filed as inhibitors. hit rate 1.1% among 580,000; note: potency is the fitted concentration of half-maximal effect
Target sequence (P18054 whole entry, looked up): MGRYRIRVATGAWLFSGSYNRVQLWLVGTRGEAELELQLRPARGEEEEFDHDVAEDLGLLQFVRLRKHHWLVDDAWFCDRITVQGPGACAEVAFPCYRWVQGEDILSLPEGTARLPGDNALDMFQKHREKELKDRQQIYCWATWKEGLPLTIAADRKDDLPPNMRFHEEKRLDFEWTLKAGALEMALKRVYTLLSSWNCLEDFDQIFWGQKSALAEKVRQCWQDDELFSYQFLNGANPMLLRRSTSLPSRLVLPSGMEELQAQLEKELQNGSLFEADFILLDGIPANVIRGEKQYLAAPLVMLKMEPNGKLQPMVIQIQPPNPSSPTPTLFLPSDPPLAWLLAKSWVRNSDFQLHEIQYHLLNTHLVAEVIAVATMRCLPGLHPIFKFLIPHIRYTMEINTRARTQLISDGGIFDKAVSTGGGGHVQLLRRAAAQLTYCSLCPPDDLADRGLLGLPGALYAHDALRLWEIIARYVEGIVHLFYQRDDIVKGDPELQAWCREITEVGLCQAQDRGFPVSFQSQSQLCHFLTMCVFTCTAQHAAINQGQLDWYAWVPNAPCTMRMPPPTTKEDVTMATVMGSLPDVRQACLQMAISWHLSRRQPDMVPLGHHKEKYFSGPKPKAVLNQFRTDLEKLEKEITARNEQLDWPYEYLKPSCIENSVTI
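Hydroperoxide product was detected by ferrous iron/xylenol orange as the 573 to 405 nm absorbance ratio. Arachidonic acid at 40 uM (final) was turned over for 30 min at room temperature by 150 nM human 12hLO, pH 7.0 Hepes buffer, after 15 min compound preincubation.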
HT1080 IDH1KD tx: toxicity to HT-1080 IDH1 knockdown cells (counter line); HT-1080 IDH1 knockdown viability, ATP luminescence, 48 h; Potency, µM (series often up to 46.1 µM), without a hit: at the highest dose activity, negative = toxicity, most hits filed as cytotoxic; hit rate 2% among 360,000; AID 686971;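 note: potency is the fitted concentration of half-maximal effect; 0% = DMSO wells and -100% = cell-free medium wells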
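Using the IDH1-knockdown HT-1080 line run in the same batch and compound series as the NT line, viability after 48 h at 37 °C was determined by CellTiter-Glo luminescence and expressed as % activity.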
Starred values were filed as active, the others as inactive; ? = inconclusive; · = not tested or not shown; [ ] = another dose, or the depositor's remark. This is one part of a sample in which hits are shown more often than they occur. Unless noted, calls come from the whole dose curve; as a rule, active = well fitted curve in the direction sought with a large enough effect; inconclusive = small, poorly fitted or top-dose-only effect, or another doubt; inactive = no such curve, though single readings can be large; an effect the other way counts as inactive or inconclusive. Unless noted, % is set by controls: 0 for no effect and ±100 for the full control effect.

SMILES | DT40 TDP1 no CPT | HT1080-NT tox | DT40 TDP1 CPT | IL-1B inflam inh | ALOX12 inh | HT1080 IDH1KD tx
Cc1ccc(S(=O)(=O)NCCc2nnc3ccc(SCc4ccc(F)cc4)nn23)cc1 | 18.4µM* | · | 16.4µM* | · | -32.3% | ·
Cc1ccc2cc3cc(C(=O)NC4CCCCC4)sc3nc2c1 | · | · | · | · | 35.7% | ·
CCOC(=O)c1c(C)[nH]c(C)c1S(=O)(=O)N1CCCC(C(=O)N2CCN(c3cccc(C)c3C)CC2)C1 (stereo not drawn) | ? | · | 14.6µM* | · | -23.9% | ·
CC(C)Cc1ccc(C(NC(=O)CC2(C(=O)O)CCCC2)c2cccs2)cc1 (stereo not drawn) | · | · | · | · | -24.2% | ·
CCCc1cc(-c2nc(N)ncc2-c2ccc3c(c2)OCCCO3)c(O)cc1OC | 25.9µM* | -25.4% | ? | ? | -4.6% | ?
O=C(COc1ncnc2sc3c(c12)CCC3)N1CCCc2ccccc21 | · | · | · | · | -15.8% | ·
N/C(=N\O)c1ccc(NC(=O)c2ccc(Br)o2)cc1 | ? | 7.5% | 18.4µM* | -1.9 | -4.2% | -1.6%
COc1ccc(OC2CN(C(=O)c3ccc(C(F)(F)F)cc3)C2)cc1 | · | · | · | · | 2.2%[6.33 µM] | ·
O=C(Nc1cc(C(F)(F)F)ccc1N1CCCCC1)c1ccco1 | ? | 5.8% | -2.4% | -14.9 | 5.9% | 1.2%
CCc1nc2c(c(-c3ccc(O)cc3)n1)CCN(Cc1ccccc1C(F)(F)F)CC2 | · | · | · | · | -2.1% | ·
CSc1nnc(-c2ccccc2NC(=O)c2ccc(C)c(S(=O)(=O)N3CCCCCC3)c2)o1 | · | · | · | · | 2.7% | ·
O=C(NCCc1ccco1)C1CCN(c2ccc(C(F)(F)F)cn2)CC1 | · | · | · | · | 2.8% | ·
Cc1ccc(C(=O)C2CCN(CC(=O)Nc3nc(C)cs3)CC2)cc1 | 16.4µM* | 0.0% | 20.6µM* | -2.6 | 6.4%[57.4 µM] | 0.6%
Cc1nn(C)cc1CN(C)C(=O)c1cc(-c2ccccc2)nc2ccc(Br)cc12 | 14.6µM* | -4.5% | 16.4µM* | -6.3 | -15.7% | -19.2%
CN(CCC1CCOCC1)C(=O)c1cn(Cc2ccccc2F)nn1 | · | · | · | · | -2.5% | ·
COc1cccc(Cn2c(Cc3c[nH]c4ccccc34)n[nH]c2=O)c1 | · | · | · | · | 8.6% | ·
CC1(C(=O)Nc2cccc(Oc3ccccc3)c2)CCN1Cc1cc2ccccc2o1 (stereo not drawn) | ? | -24.1% | 23.1µM* | -6.7 | 4.1% | ?
CCOc1ccc(-c2cc(C(=O)OC)c3cc(C)ccc3n2)cc1 | · | · | · | · | -12.2% | ·
Cc1ccc(S(=O)(=O)Nc2nc3ccccc3nc2Nc2ccc3c(c2)OCCO3)c(C)c1 | · | · | · | · | 51.0% | ·
CN(c1cccc(NC(=O)c2ccc(Cl)c(S(=O)(=O)N3CCOCC3)c2)c1)S(C)(=O)=O | 11.6µM* | -1.0% | ? | -8.3 | 0.0% | 3.9%
Cc1ccc2nc(-c3cccnc3)cc(C(=O)NCc3ccco3)c2c1 | · | · | · | · | -2.1% | ·
O=C(C1CCN(c2ncnc3c2nc2n3CCCCC2)CC1)N1CCN(c2ccc(F)cc2)CC1 | 11.6µM* | -0.6% | ? | -19.3 | ? | -6.9%
COc1ccc(S(=O)(=O)NC2CCCCC2)cc1-n1cnnn1 | 20.6µM* | -2.1% | -12.1% | 30.2 | -41.7% | -2.2%
COc1ccc2oc(-c3ccc(NC(=O)c4cccc(F)c4)cc3)nc2c1 | · | · | · | · | -8.9% | ·
COCCN1C(=O)c2ccccc2C(C(=O)Nc2nc(C)cs2)C12CCCCC2 (stereo not drawn) | · | · | · | · | 15.9% | ·
SMILES | DT40 TDP1 no CPT | HT1080-NT tox | DT40 TDP1 CPT | IL-1B inflam inh | ALOX12 inh | HT1080 IDH1KD tx
O=C(Nc1ccccc1)[C@@H]1CC=C[C@@H]2CCN(C3CCCCC3)C(=O)[C@@H]21 | ? | 12.7% | ? | -12.6 | -3.6% | 10.0%
O=C(O)C(=Cc1ccc([N+](=O)[O-])cc1)c1cccc(Cl)c1 | ? | -1.9% | 8.2µM* | 26.1 | -5.4% | 0.4%
COC(=O)CC1(C(=O)OC)Oc2ccc(Br)cc2C(=O)N1c1cc(Cl)c(Cl)cc1Cl (stereo not drawn) | 5.8µM* | ? | 8.2µM* | -22.9 | 9.6% | -28.2%
CCOC(=O)c1c(C)oc2c1c(C(c1ccccc1)N1CCOCC1)c(O)c1ccccc12 (stereo not drawn) | 18.4µM* | 0.4% | ? | -70.6* | -10.0% | 0.4%
Cc1ccc(CC(Cc2nc3ccccc3[nH]2)c2nc3ccccc3[nH]2)cc1 (stereo not drawn) | 26.6µM* | · | 26.6µM* | · | · | ·
CCOc1ccccc1N=c1oc2cc(O)ccc2cc1C(=O)NCC1CCCO1 (stereo not drawn) | ? | ? | 11.2µM* | 0.0 | -15.3% | ?
COc1ccc(CCN2C(=O)N(c3ccc(OC)cc3)C(=O)C2CC(=O)Nc2ccccc2)cc1 (stereo not drawn) | ? | 1.3% | -0.4% | -9.7 | 5.9% | 1.3%
CCOC(=O)/C(C#N)=N/Nc1ccc(S(=O)(=O)N2CCc3ccccc32)cc1 | ? | ? | ? | 1.7 | ? | -25.2%
COC(=O)[C@@]1(Cc2ccccc2)[C@H]2C(=O)N(C)C(=O)[C@H]2[C@H]2CN=C(SCC3CC3)N21 | -18.7% | -0.9% | 3.66µM* | -5.2 | ? | -1.2%
COC(=O)CNC(=O)c1ccc(CNC(=O)OC(C)(C)C)cc1 | · | · | · | · | 20.3% | ·
COc1ccc(Cn2nnnc2C(c2ccc(F)cc2)N2CCN(C3CCCC3)CC2)cc1 (stereo not drawn) | ? | -28.4% | ? | -16.7 | -15.5% | -13.5%
CC1(C)Cc2c(sc3[nH]c(=S)n(Cc4ccco4)c(=O)c23)CO1 | ? | ? | 20.6µM* | ? | ? | ?
Cc1ccc(COc2ccccc2C(=S)N2CCCC2)cc1 | 20.6µM* | 0.3% | ? | 7.6 | -9.2% | 0.9%
C=CCSC1=Nc2cc(OC)c(OC)cc2C2=NC(=O)CN12 | 10.3µM* | 1.7% | ? | 3.3 | -6.2% | -1.3%
O=C(CCC(=O)N1CCC(c2noc3ccc(F)cc23)CC1)N1CCOCC1 | · | · | · | · | 8.5% | ·
COCCn1c(N(C)C)nc2c1c(=O)[nH]c(=O)n2C | · | · | · | · | -8.4% | ·
COc1ccc(/C=C/C(=O)NC(=S)NNC(=O)c2cnccn2)cc1 | 5.17µM* | ? | 2.91µM* | 124.7 | 5.2% | ?
CC(=O)c1c(C)[nH]c(C(=O)OCc2nnc(-c3ccccc3)o2)c1C | 13µM* | -2.4% | ? | 25.2 | 0.0% | -16.1%
